In PubChem BioAssay (NCATS) one finds Potency, viability (% of control) and viability, % of control data, which are given here for 28 compounds.

A short description of test [1]: Viability qHTS for spleen associated tyrosine kinase inhibitor (SYKi) naive MV4-11 cells (AID 1963823). Further: nearly all actives have a fitted effect of over 40% in size. The settings on record: MV4-11 AML viability, CellTiter-Glo luminescence, 72 h; series mostly up to 45 µM. In short, it runs like this:
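Read-out: CellTiter-Glo luminescence. Exposure: 72 hr, 37 C, 5% CO2, 95% humidity. Cells: MV4-11 without SYK inhibitor history, 500/well, qHTS format.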
For orientation: In qHTS, concentration-response curves come from the screen itself.

Test [2] in a line: Viability qHTS for spleen associated tyrosine kinase inhibitor (SYKi) drug resistant MV4-11 cells (AID 1963824). Further: nearly all actives have a fitted effect of over 35% in size. Particulars: SYKi-resistant MV4-11 viability, CellTiter-Glo, 72 h; series mostly up to 45 µM. In short, it runs like this:
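CellTiter-Glo luminescence, read 10 min after reagent addition, reports viability after a 72 hr compound exposure. Cells are an MV4-11 line made resistant to SYK inhibition, seeded at 500 per well onto compound-containing plates.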

Inconclusive results are not listed. A number with no mark means an inactive call. Active and inactive are the calls of the source. The call rests on the fitted dose curve; in most records, active means well fitted cell-killing curve with a large enough effect; inconclusive means small, poorly fitted or top-dose-only effect, or effect the other way; inactive means no such curve, though single readings can be large or run the other way.
Potency means the concentration at half of the fitted maximal effect.

`COC1=CC(=O)O[C@@H](CCc2ccccc2)[C@@H]1O`: the Potency result in test [1] and in test [2] was “inactive” each time.

In the case of `CC(C)C(C(=O)N1CCCC1C(=O)O)N(C)C(=O)C(O)Cc1ccccc1` (stereo unspecified), the Potency entry in test [1] and in test [2] was “inactive” throughout.

As for `CC1(C)CC[C@]2(C(=O)OC3OC(CO)C(O)C(O)C3O)CC[C@]3(C)C(=CCC4[C@@]5(C)C[C@@H](O)[C@H](OC6OC(C(=O)O)C(O)C(O)C6O)C(C)(C)C5CC[C@]43C)[C@@H]2C1` (stereo partly specified), the viability (% of control) in test [1] is 76.2% [at 9.25 µM]. In addition, in test [2], the viability, % of control is 95.5% [at 9.25 µM].

As to `COc1c(C)c(OCC(O)C(C)(C)O)cc2c1CNC2=O` (stereo unspecified), the Potency entry in test [1] and in test [2] was “inactive” in each case.

In the case of `CC(C)CC(=O)O[C@@H]1OC=C(CO[C@@H]2O[C@H](CO[C@@H]3O[C@H](CO)[C@@H](O)[C@H](O)[C@H]3O)[C@@H](O)[C@H](O)[C@H]2O)[C@H]2C[C@H](O)[C@@H](CO)[C@@H]12`, the Potency entry in test [1] and in test [2] was “inactive” throughout.

Take `COc1ccc2c3c1O[C@H]1C[C@@H](O)C=C[C@@]31CCN(C)C2`: the Potency result in test [1] and in test [2] was “inactive” throughout.

Take `CC1(CO)CC2C(O)C(=O)C3(CO)CC3(C)C2C1` (stereo unspecified): the Potency result in test [1] and in test [2] was “inactive” throughout.

Consider `C=C(C(=O)O)C1CCC(C)C2CCC(=O)OC2(C)C1` (stereo unspecified), for which the Potency result in test [1] was “inactive”. Besides, in test [2], the Potency is 20600 nM (active).

For `CC(C)(O)/C=C/C(=O)[C@](C)(O)[C@H]1[C@H](O)C[C@@]2(C)[C@@H]3CC=C4[C@@H](C=C(O[C@@H]5O[C@H](CO)[C@@H](O)[C@H](O)[C@H]5O)C(=O)C4(C)C)[C@]3(C)C(=O)C[C@]12C`, the Potency result in test [1] and in test [2] was “inactive” each time.

For the compound `Cc1ccc(NC(=O)c2ccc(CN3CC[C@H](N(C)C)C3)c(C(F)(F)F)c2)cc1Nc1nccc(-c2cncnc2)n1`, the Potency in test [1] was 6320 nM (active); in test [2] it was 7230 nM (active).

For `COc1cc(O)cc(OC2OC(CO)C(O)C(O)C2O)c1` (stereo unspecified), the Potency result in test [1] and in test [2] was “inactive” throughout.

In the case of `O=C(OCC1=C[C@@H](O)[C@@H]2C=CO[C@@H](O[C@@H]3O[C@H](CO)[C@@H](O)[C@H](O)[C@H]3O)[C@H]12)c1ccc(O)cc1`, the Potency result in test [1] and in test [2] was “inactive” throughout.

As for `CC1(CCC(=O)O)C(=O)C=CC23CC4CC(OC4(C)C2O)C13` (stereo unspecified), the Potency result in test [1] and in test [2] was “inactive” in each case.

Regarding `C=C(C(=O)OC)C1C(O)CC2(C)C(O)CCC(=O)C2C1O` (stereo unspecified), the Potency result in test [1] and in test [2] was “inactive” in each case.

Turning to `C=C(C(=O)O)C1CC(O)C2(C)CCCC(C)(O)C2C1` (stereo unspecified), the Potency entry in test [1] and in test [2] was “inactive” in each case.

For the compound `CC1CC(=O)[C@]2(O)C(C(=O)OCCc3ccc(O)cc3)=CO[C@@H](O[C@@H]3O[C@H](CO)[C@@H](O)[C@H](O)[C@H]3O)[C@H]12` (stereo partly specified), the Potency result in test [1] and in test [2] was “inactive” each time.

For `C[C@@H]1CC[C@]2(C(=O)OC3OC(CO)C(O)C(O)C3O)CC[C@]3(C)C(=CCC4[C@@]5(C)CC[C@H](O)[C@](C)(C(=O)O)C5CC[C@]43C)C2[C@]1(C)O` (stereo partly specified), the Potency entry in test [1] and in test [2] was “inactive” in each case.

In the case of `CCOC(=O)c1cc(C#N)c(N2CCC(C(=O)NS(=O)(=O)Cc3ccccc3)CC2)nc1C`, the Potency result in test [1] and in test [2] was “inactive” throughout.

As to `COc1cc(/C=C/C(=O)O[C@H]2[C@H](O)[C@@H](CO)O[C@@]2(CO)O[C@H]2O[C@H](COC(=O)c3ccc(O)cc3)[C@@H](O)[C@H](O)[C@H]2O)cc(OC)c1OC`, the Potency entry in test [1] and in test [2] was “inactive” in each case.

For `C=C1C(=O)O[C@@H]2[C@H]1CC[C@H](C)C(CCC(=O)O)C2(C)O` (stereo partly specified), the results for the Potency in test [1] and in test [2] were 5800 nM (active) and 2310 nM (active), respectively.

As for `CCOc1ccc(Cc2nc(-c3c(C)nc4ccccn34)cs2)cc1`, the results for the Potency in test [1] and in test [2] were 36.6 nM (active) and 18.4 nM (active), respectively.

On to `Oc1cccc(C2NC(=S)Nc3cccc(F)c32)c1` (stereo unspecified), for which the Potency in test [1] is 4610 nM (active); in test [2], 2910 nM (active).

Turning to `CC1(C)OCCn2c1nc1c(N3CCOCC3)nc(-c3cnc(N)nc3)nc12`, the Potency is 1320 nM (active) in test [1] and 2950 nM (active) in test [2].

Consider `N#CC1C(=O)Nc2scc(-c3ccc(-c4ccccc4O)cc3)c2C1=O` (stereo unspecified), for which the Potency entry in test [1] and in test [2] was “inactive” throughout.

In the case of `CC1=CC(=O)OC(C)(CC(C)(O)C(=O)O)C1` (stereo unspecified), the Potency entry in test [1] and in test [2] was “inactive” throughout.

Consider `CCN[C@@H]1C[C@H](N)[C@@H](O[C@H]2OC(CN)=CC[C@H]2N)[C@H](O)[C@H]1O[C@H]1OC[C@](C)(O)[C@H](NC)[C@H]1O`, for which the Potency result in test [1] and in test [2] was “inactive” in each case.

In the case of `O=C(OC[C@H]1O[C@H](O[C@]2(CO)O[C@H](CO)[C@@H](O)[C@@H]2O)[C@H](O)[C@@H](O)[C@@H]1O)c1ccccc1`, the Potency result in test [1] and in test [2] was “inactive” in each case.

As to `C[C@@H]1O[C@@H](O[C@H]2[C@@H](OC(=O)[C@]34CCC(C)(C)CC3C3=CCC5[C@@]6(C)C[C@H](O)[C@H](O[C@@H]7O[C@H](C(=O)O)[C@@H](O)[C@H](O)[C@H]7O)[C@@](C)(C(=O)O)C6CC[C@@]5(C)[C@]3(C)CC4)OC[C@H](O)[C@@H]2O)[C@H](O)[C@H](O)[C@H]1O[C@@H]1OC[C@@H](O)[C@H](O)[C@H]1O` (stereo partly specified), in test [1], the viability (% of control) was 77.1% [at 9.25 µM]. The viability, % of control in test [2] was 74.1% [at 9.25 µM].
